From PubChem BioAssay (NCI) come the findings set out here.

“And” between values parts separate entries of the source, which are not always exact repeats. Equal entries are not always repeated. The panel holds about 83,000 compounds, 20% with a hit somewhere; the sample as a whole holds those more often.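 A percent growth of 40 corresponds to 60% growth inhibition; 0 means no net growth; -100 means all cells died. Active threshold: below 10.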 The source made the active and inactive calls.

This experiment deals with SW-620 colon. Nature of the experiment: NCI-60 one-dose screen, 48 h (100 = growth as untreated, 0 = no growth, -100 = all killed). The following applies: 10 µM unless noted.
Take `COc1cc(/C=C/C(C)=O)ccc1O`: the growth was 104% (inactive) and 110% (inactive).

As to `CC(C)(C)CC(C)(C)c1ccc(OCCSC(=N)N)cc1`, the growth is -12.1% (active).

Regarding `COc1ccc(N=N/N=c2\sc3cc(OC)ccc3n2C)cc1`, the growth was 102% (inactive).

In the case of `O=C(Oc1cccc2cccnc12)c1ccccc1`, the growth is 49.7% (inactive) and 104% (inactive).

As for `S=C(NCCNC(=S)[S][Sn]([c]1ccccc1)([c]1ccccc1)[c]1ccccc1)[S][Sn]([c]1ccccc1)([c]1ccccc1)[c]1ccccc1`, the growth is -97.5% (active).

On to `C[N+](C)=c1ccc2nc3c(cc(NCCCNc4cc5oc6cc(=[N+](C)C)ccc-6nc5c5ccccc45)c4ccccc43)oc-2c1`, for which the growth is -25.5% (active).

`C[n+]1c(/C=C/c2ccc([N+](=O)[O-])cc2)ccc2ccccc21`: the growth was 97.6% (inactive).

Consider `CCC(CCCN(CC)CCc1ccccc1)OC(=O)c1cc(OC)c(OC)c(OC)c1` (centres undefined), for which the growth was 82.9% (inactive).

Regarding `O=C(/C=C\c1ccccc1)N1c2ccccc2CC1c1c[nH]c2ccccc12` (centres undefined), the growth was 78.2% (inactive).

For `OC(CNc1ccnc2cc(Cl)ccc12)CNc1ccnc2cc(Cl)ccc12`, the growth is -31.2% (active).

With `COC(=O)c1nc(=S)[nH]c(C(=O)OC)c1C(=O)c1ccccn1`, the growth was 43.3% (inactive).

For the compound `Cc1ccc(N=C=C(c2ccccc2)c2ccccc2)cc1`, the growth was 35.8% (inactive).

For the compound `NC(=S)N/N=C/c1ccc(Cl)s1`, the growth was 105% (inactive).

As for `O=[N+]([O-])c1ccc2c(N=Nc3ccc4ccccc4c3O)c(O)cc(S(=O)(=O)O)c2c1`, the growth is 92.2% (inactive).
